Assay [1] in a line: inhibitors of TNFa-induced NFkB p65 translocation, primary screen, imaging, HUVEC, MLSMR starter and 10KST1 sets (AID 438;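 active = inhibition above 20% together with a positive visual image hit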;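 note: compound added about 3h40 before a 20 min TNFalpha stimulation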;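 for inhibition: signal is the nuclear over cytoplasmic p65 intensity ratio per well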). To be noted: HUVEC TNFa-induced p65 nuclear translocation; cell count: measured here: nuclei count (cytotoxicity indicator), at 2.08 µM; inhibition: at 2 µM, stronger effect = higher value, 0% TNFa-plus-vehicle, 100% no-TNFa wells.
A short description of assay [2]: reduction of polyQ htt aggregates in cells – imaging, exon1htt(103Q)mCFP cells, high-content imaging, primary screen (AID 483;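 active = visual image review flags a hit and inhibition of aggregation exceeds 20%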;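 note: compound exposure lasted 3 days before fixation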;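 for nuclei count: percent of the per-plate median nuclei count of sample wells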). To be noted: exon1htt(103Q)mCFP cell line, aggregate imaging, at 2 µM; inhibition of aggregation: stronger effect = higher value; nuclei count: measured here: cell count, toxicity.
The nature of assay [3]: endothelial E-selectin expression blockers – imaging, HUVEC, immunofluorescence, MLSMR starter and 10KST1 sets, primary screen (AID 487;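 active = visually confirmed hit in the image check and inhibition above 20%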;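 for inhibition: signal is fraction of cell area covered by stained E-selectin grains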;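 for nuclei count: 100% = median nuclei count of all wells on the same plate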). To be noted: HUVEC TNFalpha-induced E-selectin immunofluorescence imaging, at 2 µM; inhibition: stronger effect = higher value; nuclei count: measured here: cell number, toxicity.
Assay [4] concerns the target Voltage-gated potassium channel subunit beta-2 (Rattus norvegicus) (UniProt P62483). The assay can be described thus: inhibitors of rat Kvbeta2 reductase activity – biochemical, NADPH fluorescence, primary screen (AID 622;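 active = fluorescence slope higher than the sample average by over 3 SD, cut at about -0.22 in these data, passing the limit was not always enough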;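 note: slope of raw intensity against log time taken from 70 to 1610 s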). The conditions noted are these: recombinant KvBeta, 4-cyanobenzaldehyde reduction, at 10 µM, stronger effect = higher value.
Assay [5] has the same target. The assay can be described thus: enhancers of rat Kvbeta2 NADPH turnover – biochemical, NADPH fluorescence, primary screen (AID 623;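 active = NADPH fluorescence slope more negative than the mean of all samples by about 3 SD, 99.7% confidence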;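 note: fluorescence intensity change per second fitted from 20 to 320 s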). To be noted: Recombinant KvBeta, NADPH fluorescence decrease slope, 10 min; at 10 µM; stronger effect = lower value.
The target of assay [6] is Alpha-2C adrenergic receptor (Homo sapiens) (UniProt P18825). The assay can be described thus: compounds altering alpha2C-coupled GIRK flux – cell-based, HEK293 alpha2C/GIRK1/2, thallium flux, primary screen (AID 624;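 active = fluorescence slope after compound addition differing from the mean of all screened samples at 99.7% confidence, in either direction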;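 note: slope of fluorescence ratio to pre-addition baseline per second over 15 to 24 s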). The conditions noted are these: thallium flux BTC fluorescence, at 10 µM, actives lie on both sides.
Chain of Alpha-2C adrenergic receptor (Homo sapiens) (P18825 whole entry, looked up): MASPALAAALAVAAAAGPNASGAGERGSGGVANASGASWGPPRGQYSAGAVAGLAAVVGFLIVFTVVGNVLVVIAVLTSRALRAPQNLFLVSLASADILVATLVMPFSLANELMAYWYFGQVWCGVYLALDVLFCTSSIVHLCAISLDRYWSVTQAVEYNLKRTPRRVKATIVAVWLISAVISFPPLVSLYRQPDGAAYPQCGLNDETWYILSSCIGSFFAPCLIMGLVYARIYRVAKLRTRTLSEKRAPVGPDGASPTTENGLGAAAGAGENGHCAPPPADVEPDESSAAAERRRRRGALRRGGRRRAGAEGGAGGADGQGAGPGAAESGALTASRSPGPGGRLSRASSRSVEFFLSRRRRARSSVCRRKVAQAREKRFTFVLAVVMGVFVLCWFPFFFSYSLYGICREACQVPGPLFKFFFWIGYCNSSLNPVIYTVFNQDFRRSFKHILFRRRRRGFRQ
Assay [7] can be described thus: blockers of RIG-like receptor reporter activation – cell-based, Sendai virus stimulus, luciferase, 10K MLSCN set, TLR/RLR signaling modifier project, primary screen (AID 602276;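 active = inhibition at or above 50% at 10 µM; inactive = inhibition below 50%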;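 note: firefly luciferase from ISG56 promoter only with Renilla not read in this screen; 0% = Sendai virus plus DMSO and 100% = medium plus DMSO without virus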). To be noted: HEK293 RL24 IRF3 luciferase reporter, at 10 µM, stronger effect = higher value.
Assay [8] can be described thus: TLR3 IRF3 reporter activation blockers – cell-based, poly I:C stimulus, luciferase, 10K MLSCN set, primary screen (AID 602277). To be noted: HEK293-TLR3 RL24 IRF3 luciferase reporter, at 10 µM, stronger effect = higher value.

SMILES strings stand for the structures. Active and inactive are the calls of the source.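 Rule for the calls, unless noted: active = inhibition of the reporter signal at or above 50%; inactive = inhibition below 50%.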

Chain of Voltage-gated potassium channel subunit beta-2 (Rattus norvegicus) (P62483 whole entry, looked up): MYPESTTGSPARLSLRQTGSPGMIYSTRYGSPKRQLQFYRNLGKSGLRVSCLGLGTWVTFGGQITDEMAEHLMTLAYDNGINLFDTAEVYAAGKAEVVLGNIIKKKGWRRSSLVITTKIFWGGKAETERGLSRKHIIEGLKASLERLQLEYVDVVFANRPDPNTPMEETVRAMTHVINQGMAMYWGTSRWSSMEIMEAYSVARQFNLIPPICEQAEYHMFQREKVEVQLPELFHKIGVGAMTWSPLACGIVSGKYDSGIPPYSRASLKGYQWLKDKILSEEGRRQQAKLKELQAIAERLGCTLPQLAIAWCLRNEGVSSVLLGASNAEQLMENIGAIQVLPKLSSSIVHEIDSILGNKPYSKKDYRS

With `CN1CC=C2C(C#N)=C(N)C(C#N)(C#N)C(Cc3ccccc3)C2C1` (stereo not drawn), the cell count in assay [1] was found to be 556. Moreover, the inhibition in assay [1] was 10% (inactive); in assay [3] it was -7.7% (inactive); in assay [7], 4.84% (inactive); in assay [8], 8.81% (inactive). The inhibition of aggregation in assay [2] was 0.5% (inactive). Besides, the values for the nuclei count in assay [2] and in assay [3] were 81.2% and 102%, respectively. Moreover, in assay [4], the fluorescence slope was -0.507 (inactive). For the same molecule, the NADPH fluorescence slope in assay [5] was -2.1e-05 (inactive). Also, the slope in assay [6] was 0.0052 (inactive).

With `Cn1c(=O)c2c(nc3sccn32)n(C)c1=O`, the cell count in assay [1] was 463. The inhibition is 12.5% (inactive) in assay [1], 29.8% (inactive) in assay [3], 9.58% (inactive) in assay [7] and 23.1% (inactive) in assay [8]. The inhibition of aggregation in assay [2] is 5.1% (inactive). The values for the nuclei count in assay [2] and in assay [3] were 100% and 108%, respectively. For the same molecule, the fluorescence slope in assay [4] is -0.455 (inactive). The NADPH fluorescence slope in assay [5] was 7.5e-05 (inactive). For the same molecule, the slope in assay [6] was 0.00599 (inactive).

Regarding `COc1ccc(N(C(=O)c2ccco2)C(C(=O)NC2CCCC2)c2ccc(N(C)C)cc2)cc1OC` (stereo not drawn), the cell count in assay [1] was found to be 596. The inhibition is -18.8% (inactive) in assay [1], -96.5% (inactive) in assay [3], 3.23% (inactive) in assay [7] and 27.3% (inactive) in assay [8]. Besides, in assay [2], the inhibition of aggregation is -35.5% (inactive). Also, the results for the nuclei count in assay [2] and in assay [3] were 116% and 109%, respectively. Moreover, the fluorescence slope in assay [4] is -0.48 (inactive). Besides, the NADPH fluorescence slope in assay [5] is 3.2e-05 (inactive). Moreover, in assay [6], the slope is 0.00496 (inactive).

For the molecule `O=C(NC1=NCCS1)NC12CC3CC(CC(C3)C1)C2`, the cell count in assay [1] was found to be 357. For the same molecule, the inhibition in assay [1] was -3.3% (inactive); in assay [3] it was -52.9% (inactive); in assay [7], -1.24% (inactive); in assay [8], 12.2% (inactive). Moreover, the inhibition of aggregation in assay [2] was 6.6% (inactive). In addition, the nuclei count in assay [2] was 96.6%; in assay [3], 101%. For the same molecule, the fluorescence slope in assay [4] is -0.598 (inactive). In addition, the NADPH fluorescence slope in assay [5] was -3.4e-05 (inactive). In assay [6], the slope is 0.00362 (inactive).

`Cc1cccc(CC2CC(=O)N(c3ccccc3)C2=O)c1` (stereo not drawn): the cell count in assay [1] was found to be 203. Further, the inhibition in assay [1] is -2.9% (inactive); in assay [3], 11.6% (inactive); in assay [7], -16.2% (inactive); in assay [8], -11.2% (inactive). Also, the inhibition of aggregation in assay [2] is -15.1% (inactive). For the same molecule, the nuclei count in assay [2] came to 84.5%; in assay [3] it was 102%. Further, in assay [4], the fluorescence slope was -0.554 (inactive). The NADPH fluorescence slope in assay [5] is -2.2e-05 (inactive). Besides, the slope in assay [6] was 0.00674 (inactive).

Regarding `COC(=O)c1cccc(Oc2nc3c(c(=O)n(C)c(=O)n3C)n2C(C)C)c1`, the cell count in assay [1] came out at 668. The inhibition was -5.8% (inactive) in assay [1], -55.6% (inactive) in assay [3], 15% (inactive) in assay [7] and 28.3% (inactive) in assay [8]. Also, in assay [2], the inhibition of aggregation is 3.9% (inactive). For the same molecule, the values for the nuclei count in assay [2] and in assay [3] were 102% and 106%, respectively. In addition, in assay [4], the fluorescence slope was -0.436 (inactive). For the same molecule, the NADPH fluorescence slope in assay [5] was -3.6e-05 (inactive). In addition, the slope in assay [6] was 0.00584 (inactive).

For the molecule `Cc1ccc(C(c2sc3ncnn3c2O)N2CC(C)CC(C)C2)cc1` (stereo not drawn), in assay [1], the cell count is 628. Besides, the inhibition is -2.4% (inactive) in assay [1], -22.9% (inactive) in assay [3], 10.9% (inactive) in assay [7] and 35.9% (inactive) in assay [8]. Moreover, the inhibition of aggregation in assay [2] was 14.8% (inactive). Also, the nuclei count in assay [2] came to 80.8%; in assay [3] it was 101%. Further, the fluorescence slope in assay [4] was -0.58 (inactive). The NADPH fluorescence slope in assay [5] was -5.6e-05 (inactive). For the same molecule, the slope in assay [6] is 0.00795 (inactive).

Turning to `Cc1ccc(C(=O)Nc2ccc(Cl)cn2)cc1S(=O)(=O)N1CCOCC1`, the cell count in assay [1] was 568. Further, the inhibition in assay [1] was -10.1% (inactive); in assay [3] it was -12.7% (inactive); in assay [7], -6.64% (inactive); in assay [8] it was -36% (inactive). For the same molecule, in assay [2], the inhibition of aggregation was -0.1% (inactive). Further, the nuclei count in assay [2] is 112%; in assay [3], 102%. Further, the fluorescence slope in assay [4] was -0.503 (inactive). Besides, in assay [5], the NADPH fluorescence slope is 9.5e-06 (inactive). Further, the slope in assay [6] was 0.00409 (inactive).

`O=C(C1CCCN(S(=O)(=O)c2cccnc2)C1)N1CCn2c1nc1ccccc12` (stereo not drawn): in assay [1], the cell count was 639. Besides, the inhibition is -11.6% (inactive) in assay [1], -57.5% (inactive) in assay [3], -7.64% (inactive) in assay [7] and -1.49% (inactive) in assay [8]. In addition, in assay [2], the inhibition of aggregation is -20.6% (inactive). Besides, the nuclei count in assay [2] was determined as 112%; in assay [3] it was 107%. In addition, in assay [4], the fluorescence slope was -0.595 (inactive). Also, in assay [5], the NADPH fluorescence slope was -2.6e-05 (inactive). Besides, the slope in assay [6] was 0.00573 (inactive).

As for `Cc1ccccc1Cn1ccc(NC(=O)c2onc(C)c2Cl)n1`, the cell count in assay [1] came out at 654. The inhibition is -1.6% (inactive) in assay [1], -52.1% (inactive) in assay [3], -15.7% (inactive) in assay [7] and -37% (inactive) in assay [8]. Further, in assay [2], the inhibition of aggregation is 28.9% (inactive). Moreover, the results for the nuclei count in assay [2] and in assay [3] were 118% and 106%, respectively. For the same molecule, the fluorescence slope in assay [4] is -0.425 (inactive). The NADPH fluorescence slope in assay [5] is -4.5e-05 (inactive). Further, the slope in assay [6] was 0.00472 (inactive).

Take `CCCN1C2CCCC1CC(NC(=O)c1ccccc1F)C2` (stereo not drawn): in assay [1], the cell count stood at 461. The inhibition was 6% (inactive) in assay [1], 14.8% (inactive) in assay [3], 10.6% (inactive) in assay [7] and 17.7% (inactive) in assay [8]. In addition, the inhibition of aggregation in assay [2] was -1.6% (inactive). Moreover, the nuclei count in assay [2] was found to be 115%; in assay [3], 101%. Besides, the fluorescence slope in assay [4] was -0.515 (inactive). Further, the NADPH fluorescence slope in assay [5] is -4.7e-05 (inactive). For the same molecule, the slope in assay [6] was 0.00485 (inactive).

Turning to `CC1CCCCC1NC(=O)c1ccc(N2CCCC2=O)cc1` (stereo not drawn), the cell count in assay [1] turned out to be 536. Also, the inhibition in assay [1] was -21.7% (inactive); in assay [3], -20.8% (inactive); in assay [7], 5.47% (inactive); in assay [8] it was -5.67% (inactive). Besides, in assay [2], the inhibition of aggregation is -20.5% (inactive). The nuclei count came out at 142% in assay [2] and 103% in assay [3]. In addition, the fluorescence slope in assay [4] was -0.51 (inactive). Besides, the NADPH fluorescence slope in assay [5] is 3.4e-05 (inactive). The slope in assay [6] was 0.00599 (inactive).

Take `Cn1c(=O)[nH]c(=O)c2[nH]c(NCCCN3CCOCC3)nc21`: in assay [1], the cell count came to 572. For the same molecule, the inhibition in assay [1] was 4.8% (inactive); in assay [3], -36.4% (inactive); in assay [7], 9.97% (inactive); in assay [8], 14.9% (inactive). In addition, the inhibition of aggregation in assay [2] is 8% (inactive). Further, the results for the nuclei count in assay [2] and in assay [3] were 92.2% and 112%, respectively. Besides, the fluorescence slope in assay [4] is -0.613 (inactive). Besides, the NADPH fluorescence slope in assay [5] is -1.9e-05 (inactive). In assay [6], the slope was 0.00608 (inactive).

The record behind these values is PubChem BioAssay.
